Bioassay records from PubChem BioAssay.
An excerpt weighted towards active compounds, which were near 3.6% of everything screened.
Pf apPOL block = Pf-apPOL DNA polymerase inhibition; 210,000 compounds, 0.25% hits; inhibition, % at 10 µM; Recombinant Pf-apPOL, molecular beacon fluorescence, 1.5 h
mHTT-CaM PPI inh = inhibitors of human mutant huntingtin-calmodulin interaction; 190,000 compounds, 3.6% hits; inhibition, % at 15 µM; AlphaScreen His-mHTT/GST-CaM binding, luminescence;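 further: 0% = both proteins with DMSO and 100% = one protein alone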
* = called active by the depositor; · = no result given; ! = not active in a repeat. No stated cut-off is given here; in the data, active means inhibition above about 50%; inactive means the rest.

SMILES	Pf apPOL block	mHTT-CaM PPI inh
O=C(Nc1ccc(Cl)c(Cl)c1)c1ccc(F)c(S(=O)(=O)NC2CCCC2)c1	-3	65*
Cc1cccc(NC(=O)c2ccc(N3CC4CC(C3)c3cccc(=O)n3C4)c([N+](=O)[O-])c2)n1 (stereo not given)	-5	12
Cc1nn(S(=O)(=O)c2ccccc2[N+](=O)[O-])c(C)c1Sc1ccccc1	-9	0
O=C(c1ccccc1Cl)N1CCc2nc(-c3ccc(F)cc3)ncc2C1	-4	-2
O=C(Nc1nnc(COc2ccccc2)o1)c1ccccn1	-9	0
O=Cc1ccc(-c2c(-c3ccccc3)oc3c2C(OCCCCO)CCC3)o1 (stereo not given)	-6	61*
c1ccc(-c2nc(-c3ccco3)[nH]c2-c2ccccc2)cc1	9	·
COc1cc(/C=C2/SC(=N)NC2=O)ccc1OCc1ccccc1	1	28
Cc1cccc(-n2cc(C3CCN(C(=O)c4cccc(F)c4)CC3)cn2)c1	-1	5
COc1ccc(OC)c(C2Oc3c(OC)cccc3C3CC(c4cccs4)=NN32)c1 (stereo not given)	-13	2
CNC(=O)C1CN(C(=O)Nc2ccccc2Cl)CC12CCCC2 (stereo not given)	-3	-8
Cc1oc2cc(Br)c(OCC(=O)C(C)(C)C)cc2c1C(=O)OC(C)C	-9	0
Cc1cccc(C)c1NC(=O)Cn1nc2c(cc1=O)CC(C)CC2 (stereo not given)	4	-1
O=C(Nc1ccccc1Cl)c1cc2cc(Br)ccc2oc1=O	-4	1
CC(C)(C)C(=O)N(Cc1cccnc1)Cc1cccs1	1	·
CCn1c(N2CCC(C(=O)NCc3cccs3)CC2)cc(=O)n(C)c1=O	-3	62*
Cc1ccccc1C1CC(c2ccccc2Cl)Nc2ncnn21 (stereo not given)	2	21
FC(F)(F)c1ccc(SCCCN2CCN(c3cccc(Cl)c3)CC2)nc1	2	·
CC(C)(C)c1cccc(NC(=S)N2CCSCC2)c1	-3	·
CN(C)c1ccc(C(=O)N2CCC(CCOc3ccccc3F)CC2)cc1	-6	88*
N#CC1=C(N)Oc2n[nH]c(-c3ccccc3)c2C1c1cccc([N+](=O)[O-])c1 (stereo not given)	-4	11
CC1CN(S(=O)(=O)c2ccc3[nH]c4c(c3c2)CCCC4)c2ccccc2O1 (stereo not given)	-4	96*
O=C(Nc1cccc(F)c1)c1ccc(N2CCC(NCc3cc(Cl)ccc3O)C2)nc1 (stereo not given)	-4	70*
Cc1c(C)c(C(=O)NCc2cccnc2)n(Cc2ccc(F)cc2)c1C	-4	17
O=C1NC(c2ccccc2)=NC1=Cc1ccccc1	3	·
SMILES	Pf apPOL block	mHTT-CaM PPI inh
CSc1sc(C(=O)C(C#N)=NNc2cccc(C(F)(F)F)c2)c2c1C=CCC2	-1	·
CCOC(=O)C1CCN(C(=O)C2CCN(c3nccc(C)n3)CC2)CC1	-1	9
Cc1ccccc1CNC(=O)CCc1conc1-c1ccccc1	1	-9
CC(C)(C)c1ccc(CNC(=O)c2ccc(=O)[nH]c2)cc1	5	1
COc1ccc(-c2cc3nc4c(c(=O)n3[nH]2)CN(C(=O)c2ccc(C)c(F)c2)CC4)cc1	41	80*
COc1ccccc1N=Cc1ccc(O)c2c1OC(N)=C(C#N)C2c1cccc([N+](=O)[O-])c1 (stereo not given)	-8	77*
COc1ccc(Cl)cc1C(=O)N1CCN(C2=NN=C(c3cccs3)CS2)CC1	5	68*
O=C(Nc1cccc(F)c1)c1cnc(-c2ccc(F)cc2)nc1-c1ccncc1	64*	3
O=C(Nc1ccc(Nc2ccc(-n3cccn3)nn2)cc1)c1ncccn1	-1	91*
Cc1ccc(CNC(=O)C2CCc3sc(C(=O)N4CCCCC4)cc3C2)o1 (stereo not given)	-6	6
O=C1S/C(=C\c2cc3c(cc2Cl)OCO3)C(=O)N1Cc1ccccc1	0	4
OCCNCC(O)Cn1c2ccccc2c2ccccc21 (stereo not given)	-4	2
CCc1ccc(S(=O)(=O)NCCC2CCN(C(=O)c3ccccc3)CC2)cc1	-4	39
O=C(NCc1ccc2c(c1)OCO2)C(Cc1ccccc1)NS(=O)(=O)c1cccs1 (stereo not given)	-6	-3
COc1cccc(/C=C2\C(=O)NN(c3ccc(Br)cc3)C2=O)c1	1	7
O=C(Nc1c(Cl)cc(Cl)c2cccnc12)c1ccco1	-4	4
O=C(c1cc2cn(C3CC3)cc2s1)N1CCN(C2CCCCC2)CC1	0	55*
O=C(NC(NCC1CCCO1)C(Cl)(Cl)Cl)c1ccco1 (stereo not given)	97*	-1
O=C1C=C(c2ccccc2)C(=O)C=C1Cl	50*	·
Cc1cccc(-c2nc(C3CCN(C(=O)COc4ccc(Cl)cc4)CC3)no2)c1	-1	80*
COc1ccc(NC(=O)c2c(NCc3ccccn3)sc3c2CCC3)cc1	-17	59*
COc1ccccc1C1CC(c2ccc(Cl)cc2)Nc2ncnn21 (stereo not given)	-3	54*
CC(=O)N1CCN(CC(=O)N2N=C(c3cccc(C)c3)CC2c2ccc(C)cc2)CC1 (stereo not given)	-5	82*
CC(=O)c1ccc2c(c1)C1c3ccccc3C2c2ccccc21	3	-2
O=C(Nc1ccccc1)c1nc[nH]c1C(=O)Nc1ccccc1	-8	-7
SMILES	Pf apPOL block	mHTT-CaM PPI inh
Cc1nc(-c2ccncc2)nc2c1CCC(=O)N2Cc1cccs1	-3	6
COc1ccc(N=c2oc3c(C)ncc(CO)c3cc2C(=O)Nc2ccccc2)c(OC)c1	3	8
O=C(Cc1csc(NC(=O)c2cnccn2)n1)Nc1ccc(-n2cccn2)cc1	-6	97*
COc1ccc(O)c(C(=O)C=Cc2ccc3c(c2)OCCCO3)c1	1	80*
CCCC(=O)N1CCN(c2nc(CN3CCCCCC3)cs2)CC1	2	7
Clc1ccc(N2COc3cc4c(cc3C2)OCO4)cc1	-8	12
CCCCN(CCCNC(=O)C1CC(=O)N(CCc2ccccc2)C1)c1ccccc1 (stereo not given)	2	80*
